Reference: PubChem BioAssay (Tox21)
Records with an inconclusive call do not appear. The source made the active and inactive calls. Unless noted, calls come from the whole dose curve; as a rule, active = well fitted curve in the direction sought with a large enough effect in the repeat runs; inconclusive = weak or mixed curves; inactive = no such curve, though single readings can be large; an effect the other way counts as inactive or inconclusive.

Legend:
[1] = qHTS assay to identify small molecule agonists of the progesterone receptor (PR) signaling pathway - cell viability counter screen (AID 1346799; calls by dose curve; note: nearly all actives have a fitted effect of over 45% in size)
In short: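 Viability was scored by ATP luminescence (CellTiter-Glo, 30 min, room temperature) in the same wells used for the reporter readout, after 16 hr compound exposure of PR-UAS-bla HEK293T cells.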

[2] = qHTS assay to identify small molecule antagonists of the TGF-beta/Smad signaling pathway - cell viability counter screen (AID 1346824); note: nearly all actives have a fitted effect of over 50% in size
In short: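 SBE-bla HEK 293T cells, incubated overnight, then compound plus 0.25 ng/mL TGF-beta1 (stock added) for 5 hr at 37 C. Viability was read in the same wells by CellTiter-Glo luminescence after 30 min at room temperature.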

[3] = qHTS assay to identify small molecule agonists of the TGF-beta/Smad signaling pathway - cell viability counter screen (AID 1346829); note: top concentration of the series differs between compounds; nearly all actives have a fitted effect of over 45% in size
In short: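 Same-well cytotoxicity: CellTiter-Glo added after the 2 hr room-temperature beta-lactamase substrate step, luminescence measured 30 min later; cells had 5 hr of compound at 37 C.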

[4] = qHTS assay to identify small molecule agonists of the TGF-beta/Smad signaling pathway (AID 1346859; active = well fitted activation curve with a large enough effect in the signal ratio in the repeat runs, not every such curve was filed as active; the % refers to the signal ratio; note: series mostly up to about 77 µM)
In short: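 Dual-wavelength fluorescence (460/530 nm emission) quantified beta-lactamase expression under the Smad binding element in HEK 293T cells following 5 hr compound treatment at 37 C.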

[5] = target: Thyrotropin-releasing hormone receptor (Homo sapiens) (UniProt P34981); assay: qHTS assay to identify small molecule antagonists of the thyrotropin-releasing hormone receptor (TRHR) signaling pathway (AID 1346877; active = well fitted inhibition curve with a large enough effect in the repeat runs, not every such curve was filed as active; note: series mostly up to about 51 µM)
Sequence of Thyrotropin-releasing hormone receptor (Homo sapiens) (P34981 whole entry, looked up): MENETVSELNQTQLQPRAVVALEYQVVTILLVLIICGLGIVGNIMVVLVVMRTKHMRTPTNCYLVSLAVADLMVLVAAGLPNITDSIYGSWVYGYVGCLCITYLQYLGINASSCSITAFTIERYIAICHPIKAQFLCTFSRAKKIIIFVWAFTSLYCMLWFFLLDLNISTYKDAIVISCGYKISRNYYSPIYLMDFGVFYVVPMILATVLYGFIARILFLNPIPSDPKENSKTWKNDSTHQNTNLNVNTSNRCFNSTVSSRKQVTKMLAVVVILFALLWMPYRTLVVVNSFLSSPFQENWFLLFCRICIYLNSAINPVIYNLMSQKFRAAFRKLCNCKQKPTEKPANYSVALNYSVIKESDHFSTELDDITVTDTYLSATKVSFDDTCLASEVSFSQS
In short: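 TRHR-expressing HEK293 cells loaded with calcium dye for 2 h at 37 C; compounds pre-incubated 5 min at room temperature before TRH challenge at 1 nM final. Intracellular calcium fluorescence read kinetically for 3 min; 15 concentrations in triplicate.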

[6] = target: Thyrotropin-releasing hormone receptor (Homo sapiens) (UniProt P34981); assay: qHTS assay to identify small molecule agonists of the thyrotropin-releasing hormone receptor (TRHR) signaling pathway (AID 1346891; calls by dose curve; note: series mostly up to about 58 µM)
In short: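 Kinetic fluorescence (3 min, 1 s intervals) reported intracellular calcium after compound transfer onto TRHR-Hek293 cells pre-loaded with dye for 2 h at 37 °C.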

[7] = Human pregnane X receptor (PXR) small molecule agonists, qHTS cell viability counter screen (AID 1346977); note: nearly all actives have a fitted effect of over 50% in size; note: potency is the fitted concentration of half-maximal effect
In short: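 HepG2 cells stably carrying the PXR-Luc reporter are cultured with 5% charcoal-stripped FBS and treated with compounds for 24hr. CellTiter-Fluor is added at 23hr and fluorescence is read after 1hr.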

[8] = Caspase-3/7 induction in HepG2 cells by small molecules, qHTS assay (AID 1346978); note: nearly all actives have a fitted effect of over 15% in size; note: potency is the fitted concentration of half-maximal effect
In short: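 Wild-type HepG2 cells, 2,000/well, settled 5 hr at 37 C and 5% CO2, then compound-treated for 17 hr; caspase-3/7 activity read by luminescent Caspase-Glo 3/7 after 30 min at room temperature.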

[9] = Caspase-3/7 induction in CHO-K1 cells by small molecules, qHTS cell viability counter screen (AID 1346979); note: nearly all actives have a fitted effect of over 35% in size; note: potency is the fitted concentration of half-maximal effect
In short: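 Seeding: 1,500 CHO-K1 cells/well. Rest: 5hr, 37C. Treatment: compounds in DMSO, 16hr. Read: CellTiter-Fluor, 1hr, fluorescence.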

[10] = Caspase-3/7 induction in CHO-K1 cells by small molecules, qHTS assay (AID 1346980); note: nearly all actives have a fitted effect of over 15% in size; note: potency is the fitted concentration of half-maximal effect
In short: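 Wild-type CHO-K1 cells exposed to compounds for 17hr at 37 C, 5% CO2. Caspase-3/7 activity then measured by Caspase-Glo 3/7 luminescence after 30min at room temperature.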

[11] = Caspase-3/7 induction in HepG2 cells by small molecules, qHTS cell viability counter screen (AID 1346981); note: series mostly up to about 92 µM; nearly all actives have a fitted effect of over 30% in size
In short: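 Wild-type HepG2 cells, 2,000/well, settled 5 hr at 37 C, 5% CO2 before compound addition. Viability read by CellTiter-Fluor fluorescence, reagent added after 16 hr compound exposure, then 1 hr at 37C, in the same wells as the caspase read.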

[12] = target: Nuclear receptor subfamily 1 group I member 2 (Homo sapiens) (UniProt O75469); assay: Human pregnane X receptor (PXR) small molecule agonists, qHTS assay (AID 1346982); note: nearly all actives have a fitted effect of over 35% in size; note: potency is the fitted concentration of half-maximal effect
Sequence of Nuclear receptor subfamily 1 group I member 2 (Homo sapiens) (O75469 whole entry, looked up): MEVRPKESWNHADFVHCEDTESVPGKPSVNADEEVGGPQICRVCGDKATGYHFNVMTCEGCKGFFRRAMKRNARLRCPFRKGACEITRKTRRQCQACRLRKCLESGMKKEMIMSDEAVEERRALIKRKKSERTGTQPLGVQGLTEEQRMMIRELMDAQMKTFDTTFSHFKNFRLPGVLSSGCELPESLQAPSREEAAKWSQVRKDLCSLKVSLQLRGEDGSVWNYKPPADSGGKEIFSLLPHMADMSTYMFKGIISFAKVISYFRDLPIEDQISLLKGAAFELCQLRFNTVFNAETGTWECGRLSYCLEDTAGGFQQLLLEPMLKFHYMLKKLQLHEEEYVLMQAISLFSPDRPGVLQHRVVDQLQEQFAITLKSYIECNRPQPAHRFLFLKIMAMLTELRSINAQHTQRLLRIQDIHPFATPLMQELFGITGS
In short: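 PXR-Luc HepG2 reporter cells (CYP3A4-driven luciferase) in 5% charcoal-stripped FBS medium, plated 5 h before compound addition, then treated 24 h at 37C. Luciferase read by ONE-Glo luminescence after 30 min at room temperature.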

[13] = target: Nuclear receptor subfamily 1 group I member 2 (Homo sapiens) (UniProt O75469); assay: CYP3A4 induction through human pregnane X receptor (PXR) by small molecules, qHTS assay (AID 1346984); note: nearly all actives have a fitted effect of over 40% in size
In short: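 DPX-2 HepG2 cells carrying a PXR response element and CYP3A4-promoter luciferase construct, treated with compounds 24 hr at 37C. Then P450-Glo CYP3A4 Luciferin-IPA substrate (3uM final) for 3 hr at 37C, One-Glo added, luminescence read.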

[14] = target: Nuclear receptor subfamily 1 group I member 2 (Homo sapiens) (UniProt O75469); assay: Human pregnane X receptor (PXR) activation by small molecules, qHTS assay (AID 1346985); note: nearly all actives have a fitted effect of over 40% in size
In short: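 DPX-2 cells (HepG2 co-transfected with a PXR response element and a CYP3A4-promoter luciferase construct) were seeded at 2,000 per well, rested 5 hr at 37C, then exposed to DMSO-dissolved compounds for 24 hr. Activation was read as luciferase luminescence.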

[15] = target: Cytochrome P450 2D6 (Homo sapiens) (UniProt P10635); assay: Cytochrome P450 Family 2 Subfamily D Member 6 (CYP2D6) small molecule antagonists: luciferase reporter qHTS assay (AID 1671196); note: nearly all actives have a fitted effect of over 50% in size; note: potency is the fitted concentration of half-maximal effect
Sequence of Cytochrome P450 2D6 (Homo sapiens) (P10635 whole entry, looked up): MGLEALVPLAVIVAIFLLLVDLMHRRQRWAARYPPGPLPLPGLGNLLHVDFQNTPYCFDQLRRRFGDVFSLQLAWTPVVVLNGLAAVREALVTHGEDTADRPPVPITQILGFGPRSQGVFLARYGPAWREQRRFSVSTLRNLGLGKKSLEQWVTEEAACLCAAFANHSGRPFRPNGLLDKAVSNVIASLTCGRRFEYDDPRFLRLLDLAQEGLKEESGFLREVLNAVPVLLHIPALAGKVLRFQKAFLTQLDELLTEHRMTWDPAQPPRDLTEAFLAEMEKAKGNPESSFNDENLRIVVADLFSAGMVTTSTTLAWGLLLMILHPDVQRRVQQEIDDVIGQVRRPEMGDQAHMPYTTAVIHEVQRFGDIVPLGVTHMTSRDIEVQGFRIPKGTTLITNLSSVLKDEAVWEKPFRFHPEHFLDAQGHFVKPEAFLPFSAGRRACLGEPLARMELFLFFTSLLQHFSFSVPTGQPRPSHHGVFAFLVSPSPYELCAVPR
In short: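 Cell-free P450-Glo system: CYP2D6 with proluciferin substrate was pre-incubated with compound for 10 min, then reacted with NADPH regeneration for 1 h at room temperature. Luciferin product was detected after 20 min, and data were reported as relative luminescence units.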

[16] = target: Cytochrome P450 2C19 (Homo sapiens) (UniProt P33261); assay: Cytochrome P450 Family 2 Subfamily C Member 19 (CYP2C19) small molecule antagonists: luciferase reporter qHTS assay (AID 1671197); note: nearly all actives have a fitted effect of over 65% in size; note: potency is the fitted concentration of half-maximal effect
Sequence of Cytochrome P450 2C19 (Homo sapiens) (P33261 whole entry, looked up): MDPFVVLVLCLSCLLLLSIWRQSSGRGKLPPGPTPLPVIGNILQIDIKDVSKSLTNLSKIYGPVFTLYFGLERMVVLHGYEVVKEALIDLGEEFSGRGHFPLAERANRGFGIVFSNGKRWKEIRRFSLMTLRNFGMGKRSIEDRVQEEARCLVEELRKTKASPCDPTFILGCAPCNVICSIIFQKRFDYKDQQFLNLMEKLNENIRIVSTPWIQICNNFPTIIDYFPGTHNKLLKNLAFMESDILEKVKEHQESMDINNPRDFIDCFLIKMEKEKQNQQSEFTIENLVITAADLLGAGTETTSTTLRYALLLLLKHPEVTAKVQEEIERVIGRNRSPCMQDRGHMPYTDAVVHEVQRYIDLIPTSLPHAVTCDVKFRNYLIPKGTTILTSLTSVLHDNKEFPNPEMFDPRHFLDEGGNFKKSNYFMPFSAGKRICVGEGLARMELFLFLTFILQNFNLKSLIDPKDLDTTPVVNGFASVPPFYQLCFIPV
In short: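 Quantitative high-throughput screen of the Tox21 library using CYP2C19 with proluciferin substrate. Reaction: NADPH regeneration, 37C, 1 h, after 10 min compound preincubation at room temperature. Readout: luminescence.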

[17] = target: Cytochrome P450 1A2 (Homo sapiens) (UniProt P05177); assay: Cytochrome P450 Family 1 Subfamily A Member 2 (CYP1A2) small molecule antagonists: luciferase reporter qHTS assay (AID 1671199); note: nearly all actives have a fitted effect of over 50% in size; note: potency is the fitted concentration of half-maximal effect
Sequence of Cytochrome P450 1A2 (Homo sapiens) (P05177 whole entry, looked up): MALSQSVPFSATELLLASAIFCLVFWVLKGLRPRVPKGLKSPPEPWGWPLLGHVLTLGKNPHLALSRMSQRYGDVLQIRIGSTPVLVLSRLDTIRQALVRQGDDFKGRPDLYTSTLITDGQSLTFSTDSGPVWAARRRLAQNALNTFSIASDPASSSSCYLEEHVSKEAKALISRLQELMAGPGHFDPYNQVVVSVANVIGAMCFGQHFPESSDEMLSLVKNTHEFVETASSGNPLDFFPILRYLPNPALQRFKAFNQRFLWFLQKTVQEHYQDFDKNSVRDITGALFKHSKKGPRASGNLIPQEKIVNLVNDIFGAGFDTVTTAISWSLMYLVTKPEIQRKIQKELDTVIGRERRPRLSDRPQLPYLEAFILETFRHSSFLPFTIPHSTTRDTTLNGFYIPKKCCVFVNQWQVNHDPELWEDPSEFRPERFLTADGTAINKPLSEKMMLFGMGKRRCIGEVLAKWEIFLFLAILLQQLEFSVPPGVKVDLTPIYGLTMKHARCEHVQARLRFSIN
In short: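 P450-Glo CYP1A2 enzyme–proluciferin substrate mix with compound 10 min at room temperature, then NADPH regeneration 1 h at room temperature. Luciferin detection reagent added, luminescence read after 20 min; furafylline positive control.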

[18] = qHTS assay to identify small molecule antagonists of the progesterone receptor (PR) signaling pathway - cell viability counter screen (AID 1346798); note: nearly all actives have a fitted effect of over 50% in size; note: potency is the fitted concentration of half-maximal effect
In short: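 Viability was determined by ATP-based luminescence (CellTiter-Glo) in PR-UAS-bla HEK293T cells cultured in 2% charcoal-stripped serum and incubated 16 hr with compounds under R5020 stimulation.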

[19] = target: Cytochrome P450 2C9 (Homo sapiens) (UniProt P11712); assay: Cytochrome P450 Family 2 Subfamily C Member 9 (CYP2C9) small molecule antagonists: luciferase reporter qHTS assay (AID 1671198); note: nearly all actives have a fitted effect of over 50% in size; note: potency is the fitted concentration of half-maximal effect
Sequence of Cytochrome P450 2C9 (Homo sapiens) (P11712 whole entry, looked up): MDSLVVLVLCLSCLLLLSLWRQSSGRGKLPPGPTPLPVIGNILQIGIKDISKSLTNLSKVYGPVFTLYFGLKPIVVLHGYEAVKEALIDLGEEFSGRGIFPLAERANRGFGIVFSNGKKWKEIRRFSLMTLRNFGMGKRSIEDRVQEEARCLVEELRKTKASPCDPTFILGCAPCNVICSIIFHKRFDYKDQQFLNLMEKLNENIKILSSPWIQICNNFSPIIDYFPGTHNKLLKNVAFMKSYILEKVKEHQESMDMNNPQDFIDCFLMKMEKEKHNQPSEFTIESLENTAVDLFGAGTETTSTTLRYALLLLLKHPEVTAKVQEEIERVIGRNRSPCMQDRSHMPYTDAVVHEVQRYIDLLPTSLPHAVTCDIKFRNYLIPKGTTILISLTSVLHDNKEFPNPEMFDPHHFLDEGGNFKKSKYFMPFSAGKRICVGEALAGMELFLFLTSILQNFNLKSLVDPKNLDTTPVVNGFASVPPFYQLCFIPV
In short: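 P450-Glo proluciferin substrate with CYP2C9 enzyme; 10 min RT preincubation, then NADPH regeneration 1 h at 37C; luciferin detection reagent 20 min RT, luminescence in relative luminescence units.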

Measured: Potency

NC(=O)C(=O)N/N=C/c1ccc([N+](=O)[O-])o1
inactive: [1] | [2] | [3] | [4] | [5] | [6] | [7] | [8] | [10] | [11] | [12] | [13] | [14] | [15] | [16] | [17]
active: [9] 23.7 µM

CCOB(OCC)OCC
inactive: [18] | [2] | [3] | [4] | [7] | [8] | [9] | [10] | [11] | [12] | [15] | [17]

CNC(=S)NN
active: [18] 13.7 µM | [7] 12.2 µM | [8] 61.1 µM | [9] 19.3 µM | [17] 39.9 µM
inactive: [2] | [3] | [4] | [10] | [11]

C=C1C(C)(C)[C@@]2(Cl)C(Cl)[C@]1(Cl)C(Cl)(Cl)C2(Cl)Cl (stereo partly specified)
active: [18] 67.3 µM | [9] 60 µM | [10] 60 µM | [12] 10.7 µM | [15] 31.1 µM | [16] 1.96 µM | [19] 13.9 µM | [17] 39.2 µM
inactive: [2] | [3] | [4]

Clc1ccccc1CN1CCc2sccc2C1
inactive: [18] | [3] | [5] | [6] | [7] | [8] | [9] | [10]

CC(C)=CCCC(C)O (stereo unspecified)
inactive: [18] | [2] | [3] | [4] | [7] | [8] | [9] | [10] | [11] | [12] | [15] | [19] | [17]

CCO[Si](CCCSSSSCCC[Si](OCC)(OCC)OCC)(OCC)OCC
active: [15] 35.6 µM | [16] 5.03 µM | [19] 12.6 µM | [17] 71.1 µM
inactive: [18] | [2] | [3] | [5] | [6] | [7] | [8] | [10] | [11] | [12]

CCCCCCCCCC(=O)N(C)C
inactive: [1] | [2] | [3] | [4] | [5] | [6] | [7] | [8] | [9] | [10] | [11] | [15]
active: [12] 62.1 µM | [16] 36.1 µM | [19] 40.5 µM | [17] 36.1 µM

Nc1ncnc2c1ncn2[C@@H]1O[C@H](COP(=O)(O)O)[C@@H](O)[C@H]1O
inactive: [1] | [2] | [3] | [4] | [5] | [6] | [7] | [8] | [9] | [10] | [11] | [12] | [13] | [14] | [15] | [16] | [19]

CCCCCCCC(C)=O
inactive: [18] | [2] | [3] | [4] | [7] | [8] | [9] | [10] | [11] | [12] | [15] | [16] | [19]
active: [17] 35.6 µM

CCC(C)(C)c1cc(O)c(C(C)(C)CC)cc1O
active: [12] 30.6 µM | [16] 31.7 µM | [19] 63.3 µM
inactive: [18] | [2] | [3] | [6] | [7] | [8] | [10] | [15] | [17]

CCOC(=O)CC(C)O (stereo unspecified)
inactive: [18] | [2] | [3] | [4] | [8] | [9] | [10] | [11] | [12] | [15] | [19] | [17]

COC(=O)CC(C)CCC=C(C)C (stereo unspecified)
inactive: [18] | [2] | [3] | [4] | [5] | [7] | [8] | [9] | [10] | [12] | [15] | [16] | [19]

Cn1cnc2ncnc(N)c21
active: [17] 17.7 µM
inactive: [18] | [2] | [4] | [5] | [7] | [8] | [9] | [10] | [11] | [12] | [16]

CNC(=O)c1cc(Oc2ccc(NC(=O)Nc3ccc(Cl)c(C(F)(F)F)c3)cc2)ccn1
active: [18] 33.5 µM | [7] 23.7 µM | [9] 26.6 µM | [16] 27.5 µM | [19] 17.4 µM
inactive: [3] | [4] | [5] | [6] | [10] | [12] | [14] | [17]

CC1CNCC(C)O1 (stereo unspecified)
inactive: [18] | [2] | [3] | [4] | [7] | [8] | [9] | [10] | [12] | [15] | [16] | [19]
